# B1: uchl1_122_7439 (protein)
# chain: MLTIEVDVTSSLSPEGLAILREYASELLDNPEFEEELVSPGTLRLTFTGELKDLTPEQIREIANRALARAGADQSLTPNERVSLGNAIRRIARQVARARA
# B2: uchl1_122_7440 (protein)
# chain: MITIEIEVSSSLSEKGLEILAEAAKKLLDNAKIEVKEKSPSTKLITITGELKDLSEEEILEIENEALEEAGKDQSLTPNQRVSFGNALRRLAIQYAKAKA
# B3: uchl1_122_7441 (protein)
# chain: MVTIEVEVSSSLSPEALAILAEAAAELLEDARVEVRELSPSTLLITITGRLKDLSPEEIREIENRALERLGRDQSLTPNQRVSAGNALRRLARQYARAKA
# B4: uchl1_122_7442 (protein)
# chain: MLTIEVDVASSVSERTLEILKEYAEELLEDAEFSVEKKSPGTKLLTIKGKLKDVSDDEILEIENKALERAGKDQSITPNERVSFGNALRKIARQVARARA
# B5: uchl1_122_7443 (protein)
# chain: MLTIEVKVSSSLSERTLEILKKYAEKLLENPKFEVKELSPGTKLLTITGELKDVSDEEILEIRNEALEEAGKDQSITPNERVSFGNALRTISRQVARALA
# B6: uchl1_122_7444 (protein)
# chain: MLTVEVLVSSSLSEEVLEILEEYASKLLEDLEVEKKKVSPGTILITFTGELKDVSEEEIREIREEALERLSKLQNLTPNEKVSFGNALRRIERQVMQAKK
# B7: uchl1_122_7445 (protein)
# chain: MLTVEVLVSSSMSPEVLAILEEYASRLLDDLEVEREKVSPGTVLLTFRGRLKDVSEEEIRAIREEALARLAKLQDLTPNEKVSFGNALRRIERQVMRARR
# B8: uchl1_122_7446 (protein)
# chain: MLTVEVLVSSSLSERVLEILEEYAAALLDNLEVEREEVSPGTRLLTFTGELKDVSEDEIRAIREEALARLAELQDLTPNEKVSFGNALRRIERQVMAARR
# B9: uchl1_122_7447 (protein)
# chain: TVTVEVVGRRADIEAIAAVIRAVFAAAGIKVDVEIEELSPTTAKLTVTITVPPVTDEQVDATIAALAAAMAALVEAEGISRALAGIAFTRVERALRRAAA
# B10: uchl1_122_7448 (protein)
# chain: TVTVEVVGRREDIELIAAVIREVFAAAGIEVDVEIEELSPTTARLVVTIRAPPMTDAQVDATIAALAAAMARLVEEAGISRALAGIAFTRVERALRRAAA
# B11: uchl1_122_7449 (protein)
# chain: TETVEVVGRRADVEAIAATIRAVFASHGLTVDTTITELSPTTARLTVTVTLPPISDAQVAALEAALEAAMAALVEREGISRAFAGIATTRVIRAVRRAAA
# B12: uchl1_122_7450 (protein)
# chain: SETVEVVGRREALEAIAAAIREVLAAFGAEVEVRIEELSPNTARLTVTIRLPPISDARLAELLEALEAAMRRLVEERGVPAATAGLAYSRVARAIRRAAA
# B13: uchl1_122_7451 (protein)
# chain: SETVEVVGRRRDIELIAEAIKEVFEKFGVKVEVEIEELSPTTAKLTVTITVPPISDEELEALLAALEEAMRRLVEEEGVPRATAGLAYSRTARAVKRAAA
# B14: uchl1_122_7452 (protein)
# chain: TETVEVVGRRKDIELIAAAIREVAAAAGWTADVEIEELSENTAKLTVTVTLPPVSDAAVDAAEAALEAAMRRLVEEEGLSRAFVGIATTRVIRAIRRAAA
# B15: uchl1_122_7453 (protein)
# chain: TETVEVVGRRRDVEILAAVIREVFAAAGWTAEVTIEELSPTTARLVVTVTLPPASDEAVDALVAALEAAFREAVEKEGISRAFAGIAYTRVARAVRRAAA
# B16: uchl1_143_7454 (protein)
# chain: GMVHMEVEVIHIEVSEEDTPEEIREKIMEAMKKAVEKGKAIRIIITVPPDANKRLMVNTTARRAAREFAQEYKDKLKYLEIYARDKETGKEDLIAEIINP
# B17: uchl1_143_7455 (protein)
# chain: GHHMLEVEKIEIEVEETDTPEEIKKKIMEAMKKAVAKGKAIEIIITVPPDANFRLMVNTVAKRAAREFAKEYKDKLKYLKIYARDKETGKEDLIAEIVNP
# B18: uchl1_143_7456 (protein)
# chain: PPAPVPVHRVTIEVTREDTPEEIRARLEAAVAEAAAAGAALEITVVVTSDPNVRVMANTVARRVAREAARRYRDTLPSLRIVLRDRETGKEQLIAEADFR
# B19: uchl1_143_7457 (protein)
# chain: GPEVVPVRRVEITVTRADTPEEIEARLLAAVREAAAAGEALLITITVEGDANLRVMVGNVAKRVARRAAREYGDTLPSLRIIARDAETGKEQLLAEVDNR
# B20: uchl1_143_7458 (protein)
# chain: GLEAIPVLEVHLRVTPADTPEEIRARLMAAIEEAAAAGKALRIVITVEGDANLRVMVGNVAKRVAREAARRYGATLPSLTIVARDAETGREQLLAEADFR
# B21: uchl1_143_7459 (protein)
# chain: GSPEEEVEVIEVTIEPTDTPEQIREKITKALKEAVELEKDTRIVITVPPDPNLKLMVNTVARRELKKIAQEYPEKTKTITVEARDAETGKVDLLAEYVKE
# B22: uchl1_143_7460 (protein)
# chain: GAAPLPVLRTTIEVSEEDTPEEIYARIKAAIEEAIAAGKAAEVTIVVPPNPNVRVMVNNVAKRAARDVAKEYAGKVKEIRIYLEDRETGKRQLVAEVVNP
# B23: uchl1_143_7461 (protein)
# chain: ALEPLPVQKTTIEVSESDTPEEIYERIKAAIEAAIAAGKAAEVTIVVPPDPNVRVMVNNVAKRAAREVAQEHADKVKRITINLTDKETGKTEVVAEVVRP
# B24: uchl1_143_7462 (protein)
# chain: GAPALPVLRTTIEVTREDTPEEIHARIVAAIREAIAAGKAAEVTIVVPPDPNVRVMVNNVAKRAAREVAQEHADAVKRITIRLRDRETGRTQLVALVERP
# B25: uchl1_143_7463 (protein)
# chain: EEVELEVIHIEVTLTEDTTLEEVRALVEEAARLSIETGKHVVLTATVSNDPNHRLRANTMLRRAAREVIQERGAEIPKLVILLRDAETGKEDVIAEFDNR
# B26: uchl1_143_7464 (protein)
# chain: GSAPRPVIHLERTLSADTTLEEVEALVREAAELSVETGAPVVLTFTVSGDPNHRLRAHTMLRRAARRVIQELADRIPELRVLLRDEKTGKTQLIAHFDNR
# B27: uchl1_143_7465 (protein)
# chain: GSMHMETLTVERTMTEDTTLEEVYALLEEAAKKAIAEGKDLVVIFTVSSDPNHRLRANTLARRAARRIIQEYGKEIRRLEVLLRDAETGKVDLIALHDGR
# B28: uchl1_143_7466 (protein)
# chain: GPAPVPVLRVERTWTADTTLEEVLALLREAAERAIKEGKDLEVIFTVSPDPNHRLRANTLARRAGKEITQELGKRIRRLRVLLRDAETGKVDLIYEHDGR
# B29: uchl1_143_7467 (protein)
# chain: GPAAEPVLEVTIRVTRDTTPEELRARLLAAIDEAIAAGKALKITIEIPPDANLRVMVNTVAKRVAREVAKARGAELKRLVILGRDSATGKEQVLAEVVNP
# B30: uchl1_143_7468 (protein)
# chain: GPAVEPVETVTITVTPDTTPEELRARLLAAIDAALAAGKALTITIVVPPDANLRVMANTVAKRVAREVARAHGDRLRRLTIRARDAATGKTQLLAEVVNP
# B31: uchl1_143_7469 (protein)
# chain: APEPIEHIEVTIEVAETDTFEEIHARISAAIDAAIALGRRTELTIRLVVPTTASANLRVMVNTAARRALREHADHLEDASISGEQRPGKAVLVIRVLTKA
# B32: uchl1_143_7470 (protein)
# chain: GRPTPPTLTVNLTFDETTTPEEIRAALNAAIDEAAAAGKNLTITITVPADSNKRLMVTTVARRVAREAAKRYRDKLPELRILATDAATGKTQLIAEYVNE
# Target: UCHL1, P09936
# Sequence (P09936 whole entry, looked up, the tested form may be a part): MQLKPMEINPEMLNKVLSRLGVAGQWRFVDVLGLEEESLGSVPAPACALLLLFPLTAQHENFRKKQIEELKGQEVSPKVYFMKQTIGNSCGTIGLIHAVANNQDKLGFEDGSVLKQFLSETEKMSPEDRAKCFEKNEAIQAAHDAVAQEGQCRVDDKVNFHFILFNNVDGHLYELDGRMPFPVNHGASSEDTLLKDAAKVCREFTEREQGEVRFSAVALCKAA
# Experiment: median log2 fold change of GCK-ALFA target abundance (FLAG IP / Myc IP barcode read proportion) (log2 ratio); each designed protein is fused to an ALFA-tag nanobody in HEK293 cells to bring the named protein to FLAG-tagged glucokinase (GCK); Myc marks an untargeted standard; higher = target protein stabilised (more abundant)
# Conditions: target protein: 3xFLAG-MCP-GCK-ALFA reporter; HEK293 landing pad (RPLP)
# Procedure, shortened: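 Sequencing of reverse-transcribed, amplified circular RNA barcodes from anti-FLAG and anti-Myc immunoprecipitates provided the readout for an ALFA-nanobody-fused binder library recombined into HEK293 landing-pad cells. Those cells were induced with 2 μg mL^−1 doxycycline, transfected with a plasmid expressing a FLAG-tagged target and a Myc-tagged standard, and lysed after 48 h. Target abundance is the per-binder median log2 ratio of FLAG to Myc barcode read proportions. Only barcodes at a proportion of ≥10^−7 in both replicates and binders with ≥3 barcodes per replicate were kept, with a 10^−6 pseudocount added before the two replicates were pooled.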
row,Binder,median log2 fold change
1,B1,0.0949
2,B2,0.144
3,B3,0.185
4,B4,0.271
5,B5,0.153
6,B6,0.0563
7,B7,-0.026
8,B8,-0.238
9,B9,-0.15
10,B10,0.0437
11,B11,0.184
12,B12,0.143
13,B13,-0.77
14,B14,0.163
15,B15,-0.0277
16,B16,-0.0697

row,Binder,median log2 fold change
1,B17,0.157
2,B18,0.0928
3,B19,0.225
4,B20,0.147
5,B21,0.347
6,B22,0.0504
7,B23,0.242
8,B24,0.133
9,B25,0.184
10,B26,0.163
11,B27,0.138
12,B28,0.0958
13,B29,-0.119
14,B30,0.11
15,B31,0.139
16,B32,0.272
